Measurements taken from PubChem BioAssay AID1626 (SRMLSC, 2009).
Among all 220,000 compounds or so, about 2,000 (0.91%) were called active. Roughly 2% stayed inconclusive and do not appear here. Only a sample is shown. Results with a measured potency or affinity are listed apart. Unmarked numbers belong to inactive results. Cut-off read from the data, not from the text of the source: inconclusive = inhibition above about 80% without an active follow-up result; inactive = below that; test concentration not stated here.

Test: M. tuberculosis H37Rv growth inhibitors, H37Rv strain (AID 1626);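 note: bacteria incubated seven days before Alamar blue readout; 0% = bacteria only wells and 100% = bacteria with antibiotic wells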
Conditions: active compounds read high, concentration not given here

Row | Compound | inhibition [%]
1 | COc1cc(CCNc2ccc3nnc(-c4ccccc4)n3n2)cc(OC)c1OC | 10.3
2 | O/N=C1\CCCCc2ccccc21 | -4.26
3 | CC12CCC(C(=O)N3CCN(C(c4ccccc4)c4ccccc4)CC3)(OC1=O)C2(C)C (configuration not stated) | 1.93
4 | CC(Nc1nc(-c2ccc(F)cc2)cs1)c1nc2cc(Cl)c(N3CCCCC3)cc2n1CCCO (configuration not stated) | 78
5 | CC(Nc1nc(-c2ccc(Cl)cc2)cs1)c1nc2cc(Cl)c(N3CCCCC3)cc2n1CCOCCO (configuration not stated) | 44.5
6 | COc1ccc(-c2csc(NC(C)c3nc4cc(Cl)c(Cl)cc4n3CCCO)n2)cc1 (configuration not stated) | 5.27
7 | CC(Nc1nc(-c2ccc(F)cc2)cs1)c1nc2cc(Cl)c(N3CCCCC3)cc2n1CCOCCO (configuration not stated) | 19.6
8 | Cc1ccc(NC(=O)c2cc(NC(=O)C3CC=CCC3C(=O)O)ccc2N2CCOCC2)cc1Cl (configuration not stated) | -6.7
9 | CCN(CC)CCn1c(NC(=O)c2ccc(Cl)cc2)nc2ccccc21 | 57.6
10 | CC(C)NC(=O)c1cccc(Cn2cc(Cl)cn2)c1 | -2.76
11 | CN(C)CCn1c(NC(=O)c2ccc(Cl)cc2)nc2ccccc21 | 65.2
12 | Cn1c(NC(=O)c2cccc(Cn3cc(Cl)cn3)c2)nc2ccccc21 | 84.7
13 | O=C(Nc1nc2ccccc2n1CCN1CCCC1)c1ccc(Cl)cc1 | 58.7
14 | CC(=O)Nc1nc2ccccc2n1CCN1CCOCC1 | -6.15
15 | CCn1c(CNC(=O)c2ccccc2)nc2ccccc21 | -6.06
16 | CCn1c(NC(C)=O)nc2ccccc21 | 2.94
17 | Cc1c(C(=O)N/N=C/c2ccc(N3CCOCC3)cc2)nc2ccccn12 | 3.49
18 | CC(c1ccccc1)c1nnc(NC(=O)c2ccc3c(c2)OCO3)s1 (configuration not stated) | 6.54
19 | O=C(OCCN1C(=O)c2ccccc2C1=O)C1CCN(S(=O)(=O)c2cccs2)CC1 | -5.04
20 | CCCCNC(=O)N1CCN(C/C=C/c2ccccc2)CC1 | 5.68
21 | O=C(c1ccc(C(F)(F)F)cc1)N1CCCCC1 | -0.08
22 | Fc1cccc(NC(=S)NCc2cccnc2)c1 | 21.1
23 | O=c1c2cc(-c3ccccc3)sc2nc2n1N=C(c1ccccc1)CS2 | 10.6

Row | Compound | inhibition [%]
24 | CCCCN(CCCC)Cc1cc2ccccc2c2c1COC2 | 4.07
25 | CCCn1c(Nc2nc3ccccc3n2C)nc2ccccc21 | 2.56
26 | CCn1c(CCCNC(=O)c2cccs2)nc2ccccc21 | -2.25
27 | CCCn1c(Nc2ccccc2C)nc2ccccc21 | -8.39
28 | CCCn1c(C(C)NC(=O)c2ccccc2)nc2ccccc21 (configuration not stated) | 0.32
29 | CCCn1c(CNC(=O)c2ccccc2)nc2ccccc21 | -0.92
30 | CCn1c(C(C)NC(=O)c2cccs2)nc2ccccc21 (configuration not stated) | 2.83
31 | CCCn1c(NC(=S)Nc2ccccc2)nc2ccccc21 | 7.73
32 | CCCn1c(NCCO)nc2ccccc21 | -2.95
33 | Cc1onc(-c2ccccc2Cl)c1C(=O)N1C=CC(C(F)(F)Cl)=NCC1 | 1.09
34 | O=C(NCc1ccc(Cl)cc1)c1cc(-c2cccs2)on1 | -1.76
35 | Cc1cccc(SCC(=O)Nc2ccccc2[N+](=O)[O-])c1 | 7.5
36 | COc1ccc(N=C2S/C(=C\c3ccc(OCC(=O)O)cc3)C(=O)N2CCc2c[nH]c3ccccc23)cc1 | -4.37
37 | Cc1ccc(C)c(CN2C(=O)COc3ccc(C(=O)c4ccccc4C(=O)O)cc32)c1 | 15.8
38 | CCN(CC)S(=O)(=O)c1cccc(NC(=O)COC(=O)CNC(=O)c2cccc(F)c2)c1 | -4.29
39 | Cc1ccccc1NS(=O)(=O)c1cc(C(=O)NCc2ccco2)ccc1C | -1.94
40 | COc1cc(NC(=O)CSc2nnc(C)s2)cc(OC)c1OC | 0.33
41 | CCn1cc(Cl)c(C(=O)Nc2nc3ccccc3n2CCN2CCCCC2)n1 | 3.91
42 | CCn1c(NC(=O)Nc2ccccc2OC)nc2ccccc21 | 81.5
43 | Cc1ccc(-c2nc(C(F)(F)F)cc(=O)[nH]2)cc1 | -0.92
44 | CCOC(=O)c1c(NC(=O)c2nn(CC)cc2Br)c(C#N)cn1-c1ccccc1 | -6
45 | CC(C)Oc1cccc(C(=O)C2CCCN(Cc3ccon3)C2)c1 (configuration not stated) | 5.09
46 | CCOC(=O)N1CCC(N2CCCC(C(=O)c3cc(C)c(OC)c(C)c3)C2)CC1 (configuration not stated) | -0.88

Row | Compound | inhibition [%]
47 | CCn1ccnc1CN1CCCC(C(=O)c2ccc(OC)cc2OC)C1 (configuration not stated) | -1.43
48 | CCOC(=O)N1CCC(N2CCCC(C(=O)c3cccc(OC)c3)C2)CC1 (configuration not stated) | 0.16
49 | COc1ccc(O)c(CN2CCCC(C(=O)c3ccccc3SC)C2)c1 (configuration not stated) | -3.14
50 | COc1ccc(OC)c(CN2CCCC(C(=O)c3ccccc3SC)C2)c1 (configuration not stated) | 5
51 | CCn1ccnc1CN1CCCC(C(=O)c2cc(C)c(OC)c(C)c2)C1 (configuration not stated) | 9.37
52 | Cc1ncc(CN2CCCC(C(=O)c3cccc(OC(C)C)c3)C2)s1 (configuration not stated) | -0.24
53 | c1ccc(-c2cnc(SCCN3CCOCC3)n2CC2CCCO2)cc1 (configuration not stated) | 4.09
54 | CCN(CC)C(=O)C(=O)c1cccn1-c1c(Cl)cccc1C#N | -1.07
55 | NC(=O)c1cn(-c2ccccc2)nc1-c1cccnc1 | -9.42
56 | CC1CC(=O)N(CC(=O)NCc2ccco2)c2ccccc2S1 (configuration not stated) | -7.83
57 | O=C(CCc1nnc(CCc2c[nH]c3ccccc23)o1)NC1CCC1 | -2.04
58 | COc1ccc(NC(=O)c2ccccc2[N+](=O)[O-])cc1 | -5.35
59 | Cc1c(C(=O)NCCCn2ccnc2)oc2ccccc12 | 3
60 | CCc1ccc(/C=N/NC(=O)c2cc(C)on2)s1 | 4.86
61 | CC(C)CCNC(=O)CCSCCC(=O)NCCC(C)C | -5.9
62 | COc1cccc(C(=O)C2CCCN(Cc3cccc(C)n3)C2)c1 (configuration not stated) | 6.54
63 | COc1c(C)cc(C(=O)C2CCCN(Cc3ccccn3)C2)cc1C (configuration not stated) | 52.1
64 | Cc1cccc(CN2CCCC(C(=O)c3ccc4c(c3)OCO4)C2)n1 (configuration not stated) | 9.77
65 | COc1ccc(C(=O)C2CCCN(Cc3cccc(C)n3)C2)c(OC)c1 (configuration not stated) | -9.04
66 | COc1ccc(C(=O)C2CCCN(Cc3cnc(C)s3)C2)cc1OC (configuration not stated) | -7.69
67 | COc1ccc(C(=O)C2CCCN(Cc3cnc(C)s3)C2)c(OC)c1 (configuration not stated) | 1.52
